Data as given in the supplement of paper PMC12636033.
± gives the standard deviation of the averaged measurements. Whole data set: some 33,000 sequences, median “E-score (rank enrichment, -0.5 to 0.5)” near -0.0028, cut for the highest 2% near 0.23. For the sample, the highest values were picked, then their nearest neighbours and some sequences at random.

system: 2Sb-muMax20 (muMax20 with two 1,3-bis(methyl)benzene Cys staples, A13C/A17C and Q88C/A92C, C-terminal Lys); assay: PBM 8-mer E-score (E-score (rank enrichment, -0.5 to 0.5)); higher = stronger preferential binding
Procedure: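 Protein binding microarray (universal PBM chip covering all 10-mers in fixed probe flanks) with chemically synthesized human Max(13-93) bHLH-LZ analogs (not full-length Max) bearing noncanonical residues (hArg, Tha, Aib, Nle at 65) and aromatic Cys staples. Read-out per 8-mer (and its reverse complement): E-score (rank-based enrichment, -0.5 to 0.5) and Z-score of median probe intensity.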

Row | Sequence | PBM 8-mer E-score
1 | CATGCATG | 0.349 ± 0.03
2 | CGCCCCCA | -0.0972 ± 0.11
3 | GGGAATCA | -0.0266 ± 0.031
4 | AGGGCGGA | -0.228 ± 0.016
5 | AAGGGTGG | 0.0428 ± 0.051
6 | GGGGATAC | 0.0267 ± 0.0099
7 | ACAGATTA | -0.0104 ± 0.027
8 | TCACCCGA | -0.0977 ± 0.0029
9 | CCCCCTAA | -0.037 ± 0.031
10 | ACCCGCCC | 0.274 ± 0.11
11 | GATACGTA | 0.081 ± 0.0043
12 | ACTTATGC | -0.0277 ± 0.024
13 | AAGGCAGA | -0.0447 ± 0.097
14 | CAAGTTTA | 0.151 ± 0.057
15 | CACCAGAA | -0.00913 ± 0.061
16 | ATTAATGC | 0.147 ± 0.069
17 | TGAGACAA | 0.109 ± 0.058
18 | CAGACATG | -0.0511 ± 0.076
19 | ATACGTAT | 0.407 ± 0.031
20 | ATATTAAT | 0.302 ± 0.02
21 | AAATACCT | 0.11169 ± 4.2e-05
22 | TGTAGAAA | 0.236 ± 0.0088
23 | CTGAGTCA | -0.163 ± 0.1
24 | GGACAAAA | 0.0253 ± 0.017
25 | AACCATAT | 0.232 ± 0.0038

Row | Sequence | PBM 8-mer E-score
26 | TATATTAA | 0.158 ± 0.011
27 | GCCCCTCC | 0.274 ± 0.099
28 | CTTCTCGC | 0.0717 ± 0.022
29 | ATTATAAG | 0.205 ± 0.057
30 | AGTAATTA | 0.202 ± 0.03
31 | AATATATT | 0.24 ± 0.054
32 | AACGTGTC | -0.0169 ± 0.047
33 | CAATTCCA | 0.021 ± 0.024
34 | ACGAGACG | 0.0104 ± 0.13
35 | AACAAACA | 0.257 ± 0.003
36 | AGACCTAG | -0.205 ± 0.0049
37 | AATATGAC | 0.166 ± 0.012
38 | AGCATTAA | 0.245 ± 0.037
39 | GCATAACC | 0.0156 ± 0.029
40 | ACAGAAAA | 0.083 ± 0.044
41 | GGGGGAAA | 0.0837 ± 0.028
42 | ATACAACA | 0.239 ± 0.053
43 | CCTTATAC | 0.175 ± 0.015
44 | AATGAGGC | 0.0433 ± 0.059
45 | AAGCGCTA | -0.041 ± 0.0066
46 | CCAACGAA | -0.0751 ± 0.0019
47 | AGATAACG | 0.259 ± 0.041
48 | ATACAGTA | 0.223 ± 0.018
49 | CATAATAG | 0.258 ± 0.0042
50 | AACAATTG | 0.143 ± 0.022

Row | Sequence | PBM 8-mer E-score
51 | GAAGTGCA | 0.122 ± 0.077
52 | AAATTATA | 0.253 ± 0.069
53 | ATCGTAAA | 0.0946 ± 0.014
54 | TAACACAA | 0.232 ± 0.058
55 | GAGATACA | 0.0204 ± 0.028
56 | ACGGTGAG | -0.0622 ± 0.023
57 | CTTCAGAC | -0.147 ± 0.0041
58 | CGAAGGCC | -0.212 ± 0.015
59 | AGGCCCGG | -0.321 ± 0.063
60 | CATTAATG | 0.18 ± 0.016
61 | ACCACGTC | -0.01627 ± 2.1e-05
62 | GCAGGTGA | -0.000525 ± 0.049
63 | ATCATAAG | 0.217 ± 0.062
64 | AATACCCG | -0.105 ± 0.092
65 | ATTAACAC | 0.239 ± 0.026
66 | ACTCTGCT | -0.214 ± 0.017
67 | CTACTTTA | -0.0218 ± 0.0086
68 | TAACTAGA | 0.238 ± 0.031
69 | ACTTACTC | 0.0212 ± 0.036
70 | AAAAAACC | 0.143 ± 0.026
71 | AGCGATCG | 0.235 ± 0.0084
72 | ACCGTCAT | 0.0687 ± 0.082
73 | CGTCCCTC | -0.107 ± 0.023
74 | CACGCGGG | 0.115 ± 0.007
75 | CCCACTTC | 0.184 ± 0.051

Row | Sequence | PBM 8-mer E-score
76 | ATACTACG | 0.0847 ± 0.053
77 | AACACGTA | 0.112 ± 0.046
78 | CGACTCAC | -0.236 ± 0.04
79 | ACACATGG | 0.145 ± 0.08
80 | ACTTCTCT | -0.115 ± 0.094
81 | ATTCATTA | 0.114 ± 0.012
82 | ATTAATAG | 0.186 ± 0.045
83 | AATCCCAA | 0.158 ± 0.025
84 | AATGATAA | 0.0436 ± 0.05
85 | GTACAAAA | 0.27 ± 0.0082
86 | GAAAGACC | -0.0392 ± 0.039
87 | ATCTAGTA | -0.0228 ± 0.022
88 | GGCCACAA | -0.0539 ± 0.0061
89 | GGATATTA | 0.128 ± 0.11
90 | ATTGGGGG | 0.0136 ± 0.03
91 | CCTGCATC | -0.118 ± 0.02
92 | ACCCAAGA | 0.0956 ± 0.071
93 | AATTAGCT | 0.164 ± 0.022
94 | GTATTTTA | 0.0366 ± 0.0083
95 | TATCCCCA | 0.282 ± 0.018
96 | CTATGATA | 0.0532 ± 0.035
97 | ACAACAAC | 0.0959 ± 0.0063
98 | AAAGCAAC | 0.0449 ± 0.04
99 | TAAGTGCA | 0.243 ± 0.008
100 | GAATAGCA | 0.146 ± 0.046

Row | Sequence | PBM 8-mer E-score
101 | ACCTTTAT | 0.02821 ± 0.00021
102 | ATATCTTA | 0.124 ± 0.0016
103 | CATATGGA | 0.0953 ± 0.063
104 | ATCGGGAG | -0.0438 ± 0.039
105 | ATATGATA | 0.257 ± 0.058
106 | AAAATATG | 0.143 ± 0.05
107 | GATGAAAC | 0.0586 ± 0.022
108 | ATAGATAG | 0.204 ± 0.051
109 | CACACATA | 0.00584 ± 0.1
110 | AGTTGGGA | -0.0331 ± 0.025
111 | ACACGAGG | 0.0366 ± 0.063
112 | ACATTATA | 0.222 ± 0.013
113 | CCACCCCC | -0.0738 ± 0.041
114 | ACTCAGAA | 0.0145 ± 0.00035
115 | ACCGCCCC | 0.171 ± 0.074
116 | AGCGAATC | 0.0438 ± 0.019
117 | GTTGGGCA | 0.024 ± 0.041
118 | GTCGGGCA | -0.103 ± 0.025
119 | AACAAGTA | -0.0361 ± 0.0029
120 | CATTAGCC | -0.0287 ± 0.08
121 | ACTGAGCC | -0.209 ± 0.022
122 | AGTTAATG | 0.232 ± 0.025
123 | AATTAAAC | 0.19 ± 0.065
124 | ACGGATCT | -0.242 ± 0.042
125 | TCACCCCA | 0.368 ± 0.011

Row | Sequence | PBM 8-mer E-score
126 | AATATATA | 0.162 ± 0.015
127 | CCCCACAG | -0.09771 ± 0.00011
128 | AAAACTAA | 0.132 ± 0.019
129 | TCCGGGAA | -0.184 ± 0.07
130 | ACGTCGGC | 0.0307 ± 0.079
131 | AAGTTTAC | -0.0181 ± 0.035
132 | ATTGGGAA | 0.192 ± 0.0077
133 | ATATTATA | 0.242 ± 0.052
134 | GCCCCATA | 0.356 ± 0.039
135 | ATCGGTGG | -0.0489 ± 0.0043
136 | TACGTACA | 0.198 ± 0.0031
137 | AAGTGGGT | 0.1 ± 0.0081
138 | ATGGATTA | -0.131 ± 0.0052
139 | GGAAATTA | 0.304 ± 0.016
140 | ACGTGATG | 0.239 ± 0.0046
141 | GCCCATAA | 0.0149 ± 0.062
142 | CTGGGGTA | 0.179 ± 0.0054
143 | TACTGGAA | 0.187 ± 0.013
144 | GCCGTCAA | -0.0475 ± 0.027
145 | GACTCAGA | -0.115 ± 0.064
146 | AGCAGTTC | 0.00143 ± 0.078
147 | GCTAATTA | 0.235 ± 0.039
148 | CCTATATC | 0.0672 ± 0.019
149 | ACGACTAC | -0.086 ± 0.0098
150 | AAATAACA | 0.0873 ± 0.044

Row | Sequence | PBM 8-mer E-score
151 | AGCCACAC | 0.111 ± 0.045
152 | GGGTACAA | 0.0409 ± 0.026
153 | ATCAATTA | 0.27 ± 0.01
154 | AAGTATAT | 0.136 ± 0.0036
155 | TACACATA | 0.268 ± 0.019
156 | CATACAAG | 0.0617 ± 0.023
157 | ATGATTAA | -0.061 ± 0.032
158 | AACAAAAA | 0.0552 ± 0.028
159 | AAGGGAGG | 0.0917 ± 0.039
160 | CCATTTTA | 0.0822 ± 0.0077
161 | AGGGGCTG | 0.252 ± 0.036
162 | AATTGTAG | 0.0147 ± 0.034
163 | AAGGAATC | -0.0571 ± 0.08
164 | AAAGTGTA | 0.185 ± 0.019
165 | AATCCGCA | -0.0479 ± 0.02
166 | GAAGGGGC | 0.128 ± 0.0016
167 | GGGGGTAA | -0.0157 ± 0.073
168 | ATGTAATA | 0.236 ± 0.065
169 | CTAGGGTA | -0.0583 ± 0.021
170 | AGCCTCAG | -0.0843 ± 0.053
171 | TAATGCGA | 0.018 ± 0.0008
172 | GTAATAGA | 0.253 ± 0.0043
